Several values for one entry are separate records, joined by “and”; a condition that tells them apart may be missing. Identical values can stand only once. Values without a mark were called inactive.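 Rule for the calls: active = z-score of at least 1.8 in each of two replicates, scored against plate mean and spread of sample wells; inactive = the rest.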
Experiment: viability rescue of complex I mutant cybrids, primary screen, cell-based, galactose medium, ATP luminescence (AID 1645843);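 note: positive z means more ATP and so rescue of galactose-driven cybrid death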
Conditions: complex I mutant cybrid cells, 72 h, active compounds read high

Compound | z-score
Oc1ccc(-c2nc(-c3ccc(F)cc3)c(-c3ccncc3)[nH]2)cc1 | 1.04 and 0.455
O=C(c1ccc(Nc2nccc(-c3cc4ccccc4s3)n2)cc1)N1CCC(N2CCCC2)CC1 | -0.705
Cc1ccc(S(=O)(=O)/C=C/C#N)cc1 | -1.38 and -1.04
CC(C)(Sc1ccc(CCN(CCCCC2CCCCC2)C(=O)NC2CCCCC2)cc1)C(=O)O | 0.62 and 1.14
C[C@H](NC(=O)Cc1cc(F)cc(F)c1)C(=O)N[C@H](C(=O)OC(C)(C)C)c1ccccc1 | 0.56
Cc1ccc(NC(=O)c2cccc(N(C)C)c2)cc1NC(=O)c1ccc(O)cc1 | 1.09
O=C(O)Cc1cccc(OCCCN(Cc2cccc(C(F)(F)F)c2Cl)CC(c2ccccc2)c2ccccc2)c1 | -0.7
O=C1c2ccccc2-c2n[nH]c3cccc1c23 | 0.03 and 0.085
